Sampled rows, rich in hits. Any-hit rate of the full collection: about 10%.
HEK293 tox – HEK 293 cell cytotoxicity | HEK 293 viability, ATP luminescence (CellTiter-Glo), 48-72 h | Potency, µM (doses to about 115 µM), without a hit: at the top dose activity change, negative = cytotoxicity, most hits filed as inhibitors | 94,000 compounds, 6.6% hits; further: nearly all actives have a fitted effect of over 60% in size
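HEK 293 cells seeded at 250 cells/well were exposed to compound for 48 or 72 hr at 37 degree Celsius. Viability taken as ATP content by CellTiter-Glo luminescence.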
3T3 cytotox – cytotoxic compounds in NIH 3T3 cells; NIH 3T3 viability, CellTiter-Glo ATP luminescence, 48-72 h; Potency, µM (series often up to 96.7 µM), for the others: at the top dose activity change, negative = cytotoxicity, most hits filed as inhibitors; 94,000 compounds, 4.3% hits; further: nearly all actives have a fitted effect of over 55% in size
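NIH 3T3 cells at 400 cells/well received 23 nL of compound by pintool and were incubated 48 or 72 h at 37 °C. Viability was read as ATP-coupled CellTiter-Glo luminescence.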
NPR1 antag – antagonists of human natriuretic peptide receptor Npr1 | P16066 | HEK293 hNpr1 GloSensor cGMP, ANP-stimulated luminescence | Potency, µM (doses to about 46.3 µM), without a hit: at the highest dose activity change, negative = inhibition, hits mostly inhibitors | 76,000 compounds, 1.6% hits | AID 1347048; calls by dose curve; further: nearly all actives have a fitted effect of over 60% in size
Target sequence (P16066 whole entry, looked up): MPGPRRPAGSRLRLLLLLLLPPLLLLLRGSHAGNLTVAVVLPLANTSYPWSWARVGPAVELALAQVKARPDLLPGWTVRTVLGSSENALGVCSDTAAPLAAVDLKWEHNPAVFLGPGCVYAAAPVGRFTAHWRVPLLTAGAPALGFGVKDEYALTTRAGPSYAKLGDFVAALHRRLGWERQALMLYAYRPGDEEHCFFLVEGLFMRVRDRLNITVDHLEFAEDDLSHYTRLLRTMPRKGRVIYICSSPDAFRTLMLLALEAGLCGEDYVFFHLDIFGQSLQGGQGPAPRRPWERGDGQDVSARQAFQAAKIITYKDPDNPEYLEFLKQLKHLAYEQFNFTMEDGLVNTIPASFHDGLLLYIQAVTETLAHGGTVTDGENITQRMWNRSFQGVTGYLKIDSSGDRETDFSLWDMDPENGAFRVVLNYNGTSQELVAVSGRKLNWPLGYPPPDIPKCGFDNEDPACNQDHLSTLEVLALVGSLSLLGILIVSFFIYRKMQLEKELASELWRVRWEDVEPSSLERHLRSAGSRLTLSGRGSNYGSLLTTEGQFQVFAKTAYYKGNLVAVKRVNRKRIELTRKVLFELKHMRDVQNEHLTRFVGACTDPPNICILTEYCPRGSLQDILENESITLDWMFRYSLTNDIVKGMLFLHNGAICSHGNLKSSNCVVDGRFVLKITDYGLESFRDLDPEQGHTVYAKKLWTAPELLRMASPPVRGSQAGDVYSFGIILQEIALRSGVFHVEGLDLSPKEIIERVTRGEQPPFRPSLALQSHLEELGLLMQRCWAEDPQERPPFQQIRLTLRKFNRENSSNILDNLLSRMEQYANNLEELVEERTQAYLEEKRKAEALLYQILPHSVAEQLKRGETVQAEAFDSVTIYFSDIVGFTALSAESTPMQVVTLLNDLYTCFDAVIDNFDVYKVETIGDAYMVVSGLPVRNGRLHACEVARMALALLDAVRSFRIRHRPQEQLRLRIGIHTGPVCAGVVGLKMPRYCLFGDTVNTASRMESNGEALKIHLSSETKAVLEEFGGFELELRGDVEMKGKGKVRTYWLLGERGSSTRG
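Compound pre-incubated 30 min at room temperature on GloSensor-loaded HEK293 cells stably carrying hNpr1 and the pGS-40F cGMP biosensor. Stimulation uses hNppA at 0.1 nM final; luminescence is taken at baseline and 20 min post-agonist.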
FLuc inh – Photinus pyralis luciferase inhibition; Potency, µM (series often up to 115 µM), most hits filed as inhibitors; 76,000 compounds, 2.5% hits; purified P. pyralis luciferase, luminescence, biochemical; AID 1347043; further: nearly all actives have a fitted effect of over 65% in size
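Cell-free enzyme assay, 10nM P. pyralis luciferase, luciferin and ATP each at 10uM. Inhibition profiled over a 6-point titration, read as luminescence.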
GPT2 inhibitor – blocks human glutamate pyruvate transaminase 2; AID 1671188; Recombinant GPT2, coupled pyruvate oxidase/HRP Amplex Red fluorescence; Q8TD30; Potency, µM (series often up to 57.7 µM), for inactives: top-dose activity change, negative = inhibition, most hits filed as inhibitors; 100,000 compounds, 0.25% hits; further: nearly all actives have a fitted effect of over 60% in size
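GPT2 10ng/uL, a-KG 250uM, L-Ala 2mM, HEPES pH7.5 + 0.0001% Tween; 30 min RT. Then Amplex mix (PO/HRP/ThPP), 30 min RT dark, fluorescence. AOA 50uM used as positive control.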
Starred values were filed as active, the others as inactive; i = inactive; ? = inconclusive; . = no result given; [ ] = remark or other dose. Unless noted, the call rests on the fitted dose curve; in most records, active means well fitted curve in the direction sought with a large enough effect; inconclusive means small, poorly fitted or top-dose-only effect, or another doubt; inactive means no such curve, though single readings can be large; an effect the other way counts as inactive or inconclusive. On the % scale 0 is the no-effect control and ±100 the full control effect; potency means the concentration at half of the fitted maximal effect.

SMILES	HEK293 tox	3T3 cytotox	NPR1 antag	FLuc inh	GPT2 inhibitor
COc1cccc(-c2cc(-c3ccc(OC)nc3)c3cncn3c2)c1	?	?	-18.9%[70.6 µM]	i	i
COc1ccc(-c2cn3cc(C(=O)NCC4CC4)nc3s2)cc1	63.1µM*	50.1µM*	.	.	i
N#Cc1cccnc1-c1cccc(C(=O)NCCNC(=O)c2ccccc2Cl)c1	-9.7%	-13.4%	.	.	2.9%
N#Cc1cccc(NC(=O)c2cccc(CN3CCN(CCO)CC3)c2)c1	?	-6.6%	-17.6%	i	i
CCOC(=O)Nc1cc(-c2ccc(C)c(NS(C)(=O)=O)c2)nn2c(C)nnc12	.	.	.	.	i
N#Cc1cccc(CN2CCOC[C@H]2c2ncc(-c3ccc(C(F)(F)F)cc3)[nH]2)c1	89.1µM*	?	?	i	-9.4%[88.5 µM]
CCNC(=O)N1CCOc2ccc(CCC(=O)NC3CCS(=O)(=O)C3)cc2C1 (stereo not drawn)	0.3%	i	3.0%	i	i
CS(=O)(=O)N1CCOC[C@H](Oc2ccc(C(F)(F)F)cc2)C1	?	-16.6%[138 µM]	-18.1%[70.6 µM]	i	-4.4%[88.5 µM]
CCc1ccc(NC(=O)Cn2ccn3nc4c(c3c2=O)CC(C)CC4)cc1 (stereo not drawn)	44.7µM*	?	0.4%	i	4.9%
c1ccc2c(c1)CC(n1ccnc1-c1cc3n(n1)CCCNC3)C2	79.4µM*	?	-15.7%	i	-8.2%
Clc1cc(NCc2ccccc2Cl)n2nccc2n1	?	20µM*	?	i	-12.5%[88.5 µM]
O=C(c1cc2n(n1)CC(c1ccc(Br)cc1)OC2)N1CCOCC1 (stereo not drawn)	28.2µM*	39.8µM*	-11.0%	i	?
Cc1nc(CN2C(=O)OC3(CCN(C(=O)c4cccnc4)CC3)C2(C)c2ccccc2)cs1 (stereo not drawn)	i	44.7µM*	-2.3%	i	-1.2%
CC(=O)NCc1nnc2n1C(C(=O)NCC(F)(F)F)CC2 (stereo not drawn)	-29.8%[172 µM]	-11.9%[138 µM]	.	.	i
COc1ccc2c(c1)OC[C@@H]1CN(CCC#N)C(=O)CCN(C(=O)c3ccccc3OC)[C@H]21	i	?	.	.	.
O=C1CC2(CCN(C(=O)c3ccc4c(c3)OCO4)CC2)Oc2cc(Cl)ccc21	44.7µM*	?	-7.6%	i	i
O=C(CN1CC2CC(C1)[C@H]1CCCC(=O)N1C2)NCCc1ccccc1 (stereo partly drawn)	12.5%	i	-0.7%	i	i
O=C(NC1C[C@H]2CC[C@@H](C1)N2C(=O)C1(c2ccccc2)CC1)c1ccc(F)cc1 (stereo partly drawn)	-14.5%	-29.4%	-0.2%	i	i
O=C(N[C@H]1[C@H](O)[C@H](O)C[C@@H]1c1ccc(C(F)(F)F)nc1)c1nc2ccccc2s1	-26.9%[172 µM]	-21.8%[138 µM]	-11.4%[70.6 µM]	44.7µM*	-11.2%[88.5 µM]
O=C(NCc1ccccc1Cl)C1CCN(C(=O)c2ccc(-c3cccs3)cc2)CC1	?	39.8µM*	.	.	.
Cc1nnc2ccc(N3CCN(C(=O)c4ccccc4F)CC3)nn12	-10.2%	-28.2%	.	.	.
COc1cccc(-c2c(C(=O)N3CCN(C)CC3)nc3sccn23)c1	-1.1%	1.5%	.	.	3.1%
CC(=O)OCC1=CCC2C(C)(C)CCCC2(C)C12CCC(C)(CC(=O)O)O2 (stereo not drawn)	.	.	.	.	i
CC(C)CN1C(=O)COC[C@@H]1[C@H](O)c1ccc(NC(=O)c2ccc(F)cc2)cc1	-19.7%[172 µM]	-21.5%[138 µM]	-16.7%[70.6 µM]	?	i
COc1cccc(CN2CCc3c(cc(C(=O)Nc4ccc(C)cc4C)n3C)C2)c1	?	?	-2.4%	15.8µM*	-1.1%
COc1ccc(-n2nc3n(c2=O)CCN(Cc2ccc(C(F)(F)F)cc2)C3)cc1	?	?	.	.	-8.6%
COc1cccc(C(=O)NCCC2CCN(C(=O)Nc3ccc(C)cc3)CC2)c1	-7.6%	-18.6%	6.5%	?	-1.2%
COCCOC1CCN(C(=O)c2cc(C)n(CCOC)c2C)CC1	-8.7%	-8.5%	0.5%	20µM*	i
O=C(C1CCCN1C(=O)Nc1ccc(Cl)cc1)N1CCC(N2Cc3cccn3C2=O)CC1 (stereo not drawn)	?	28.2µM*	.	.	0.2%
